Measured values: PubChem BioAssay

The compounds below were run on glycogen synthase kinase-3 (GSK3A per assay name; protocol says GSK3B) (assay: compounds binding glycogen synthase kinase-3 – biochemical, small-molecule microarray, 635 nm fluorescence, GSK3A, primary screen (AID 1103; further: the record names both GSK3A and GSK3B)). Settings: fluorescence 635 nm, higher = more signal.

| SMILES | composite z-score |
| --- | --- |
| CCOC(=O)CCN1C(=O)[C@H]2[C@H]3[C@H](O)[C@H](O)CC(=NO[C@@H]4O[C@H](CO)[C@@H](O)[C@H](O)[C@H]4O)[C@H]3CC[C@H]2C1=O | 0.822 |
| CCC1=NOC(CCC2CC(OC(=O)NCc3cccc4c3OCO4)CC3(CCCC(COC(=O)NCCc4ccc(Cl)cc4)O3)O2)C1 (stereo not given) | 0.173 |
| CC(C)=CCCC(C)=CCON=C1C[C@@H](O)[C@@H](O)[C@@H]2[C@@H]3C(=O)N(C4CCCCC4)C(=O)[C@@H]3CC[C@H]12 | 0.701 |
| COC(=O)[C@@H]1CC[C@H](C)[C@@H](c2ccc(C)cc2)N1C(=O)c1ccc(C=NO[C@@H](C)c2cc(-c3c(C)cc(C)cc3C)no2)cc1 | 0.738 |
| CCN1C(=O)[C@H]2[C@H]3[C@H](O)[C@H](O)CC(=NO[C@H](C)c4cn([C@@H]5COC[C@H]5O)nn4)[C@@H]3CC[C@H]2C1=O | -0.162 |
| CC(C)=NOC[C@@H](O)[C@H]1O[C@@H]2OC(C)(C)O[C@@H]2[C@H]1O | 0.892 |
| COc1ccc(COC(=O)NN=C2C[C@@H](O)[C@@H](O)[C@@H]3[C@@H]4C(=O)N(C[C@@H]5CCCO5)C(=O)[C@@H]4CC[C@@H]23)cc1 | 0.0003 |
| COc1ccc(O[C@H]2C=C[C@@H](c3ccccc3)O[C@@H]2CON=C(C)CCN2CCCc3nc(C)c(C)cc32)cc1 | 0.73 |
| CCc1cc2c(nc1CC)CCN(CCC(C)=NOCC[C@@H]1C=C[C@H](OC(C)=O)[C@@H](COC(C)=O)O1)C2 | 0.459 |
| CCOC(=O)[C@H](CC(C)C)NC(=O)CCC1CC(OC(=O)NCCc2ccc(F)cc2)CC2(CCCC(COC(=O)NCCCN3CCCC3=O)O2)O1 (stereo not given in full) | 0.519 |
| COc1ccc(COC(=O)NN=C2C[C@@H](O)[C@@H](O)[C@@H]3[C@@H]4C(=O)N(Cc5ccc6c(c5)OCO6)C(=O)[C@@H]4CC[C@H]23)cc1 | -0.104 |
| CC(CCN1CCCCc2nc(C)c(C)cc21)=NOC[C@@H](O)[C@H]1O[C@@H]2OC(C)(C)O[C@@H]2[C@H]1O | 0.397 |
| O=C1[C@H]2CCn3c(=O)n(-c4ccccc4)c(=O)n3[C@H]2[C@H](O)[C@@H]2O[C@H]12 | 0.381 |
| CC(C)=NO[C@H](C)c1cn([C@@H]2COC[C@H]2O)nn1 | 0.788 |
| CC(CCN1CCc2nc(-c3ccccc3)c(-c3ccccc3)cc2C1)=NO[C@@H](C)c1cc(-c2c(C)cc(C)cc2C)no1 | -0.725 |
| CC(C)CN1CCc2nc(-c3ccccc3)c3c(c2C1)CO[C@@H](C)C3 | 1.16 |
| CCOC(=O)CCN1C(=O)[C@H]2[C@H]3[C@H](O)[C@H](O)CC(=NOCC=C(C)CCC=C(C)C)[C@@H]3CC[C@H]2C1=O | 0.659 |
| CON=C[C@@H](OC)[C@H](C)C=CCC(=O)OC | -0.115 |
| CCOC(=O)CCN1C(=O)[C@H]2[C@H]3[C@H](O)[C@H](O)CC(=NO[C@@H]4O[C@H](CO)[C@@H](O)[C@H](O)[C@H]4O)[C@@H]3CC[C@H]2C1=O | 1.26 |
| CC(CCN1CCCc2nc(C)c(C)cc21)=NO[C@H](C)c1cn([C@@H]2COC[C@H]2O)nn1 | 1.11 |
| CC(C)(C)N1C(=O)[C@H]2[C@H]3[C@H](O)[C@H](O)CC(=NOC[C@@H](O)COCc4ccco4)[C@H]3CC[C@H]2C1=O | -0.274 |
| CCOC(=O)CCN1C(=O)[C@H]2[C@@H]3C(=CC[C@H]2C1=O)C(=O)[C@H]1O[C@H]1[C@H]3O | -0.837 |
| COc1ccc(COC(=O)NN=C2C[C@@H](O)[C@@H](O)[C@@H]3[C@@H]4C(=O)N(C[C@@H]5CCCO5)C(=O)[C@@H]4CC[C@H]23)cc1 | -0.797 |
| CCN1C(=O)[C@H]2[C@H]3[C@H](O)[C@H](O)CC(=NOCC(C)C)[C@H]3CC[C@H]2C1=O | 0.636 |
| CC(C)=CCCC(C)=CCON=C1C[C@@H](O)[C@@H](O)[C@@H]2[C@@H]3C(=O)N(Cc4ccc5c(c4)OCO5)C(=O)[C@@H]3CC[C@H]12 | 0.327 |
